Bioassay records (PubChem)
HT1080NT lethal – qHTS for induction of synthetic lethality in tumor cells producing 2HG: qHTS for the HT-1080-NT fibrosarcoma cell line; HT-1080-NT fibrosarcoma viability, CellTiter-Glo ATP luminescence, 48 h; Potency, µM (series often up to 46.1 µM), without a hit: top-dose activity, negative = less viability, hits mostly cytotoxic; 360,000 tested, 1.6% active;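 further: NT is the 2HG producing partner of a matched IDH1 knockdown line; 0% = DMSO-treated cells and -100% = media-only wells without cells; nearly all actives have a fitted effect of over 55% in size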
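HT-1080-NT; 750 cells/well; 5% FBS RPMI; 48 h compound, 37 degrees C; CellTiter-Glo luminescence; curve fitting and curve-class assignment.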
S2 tox – Viability Counterscreen for Primary qHTS for Inhibitors of ATXN expression. S2 cells (HEK-293 line with an ATXN2-luciferase reporter) viability, CellTiter-Fluor protease fluorescence, 24 h. Potency, µM (highest dose often 56.7 µM), actives largely listed as cytotoxic. AID 651635, 2014. 400,000 tested, 0.49% active; further: nearly all actives have a fitted effect of over 40% in size
KB-3-1 tox – qHTS assay for MDR1-selective chemotherapeutics: Primary screen using the parental adenocarcinoma cell KB-3-1; Potency, µM (top dose mostly 46.1 µM), actives largely listed as cytotoxic; 400,000 tested, 1.4% active; KB-3-1 viability, CellTiter-Glo ATP luminescence, 72 h; AID 1347075, 2019; further: on the % scale 0 is the no-effect control and ±100 the full control effect; nearly all actives have a fitted effect of over 60% in size
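Using CellTiter-Glo luminescence, growth of non-resistant KB-3-1 adenocarcinoma cells is assessed 72 h after pin-tool compound addition at 37 °C. Normalized responses across the concentration series yield fitted curves.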
ATXN2 expr inh – Primary qHTS for Inhibitors of ATXN expression | HEK-293 ATXN2-luciferase reporter, luminescence, 24 h | Potency, µM (doses to about 57 µM), for inactives: at the highest dose activity change, negative = inhibition, usual class: inhibitors | 360,000 tested, 0.72% active | AID 1745845, 2022; further: on the % scale 0 is the no-effect control and ±100 the full control effect; nearly all actives have a fitted effect of over 55% in size
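qHTS (up to 57 uM final) was run with 24 h compound exposure of reporter cells at 37 °C. Each well was multiplexed: SteadyGlo luminescence measured ATXN2-luciferase expression after a fluorogenic Gly-Phe-AFC viability readout (25 uM final).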
KB-V1 cytotox – qHTS assay for MDR1-selective chemotherapeutics: Primary screen using the drug-selected MDR subline cells KB-V1. KB-V1 MDR cells viability, CellTiter-Glo, 72 h. Potency, µM (highest dose often 46.1 µM), actives largely listed as cytotoxic. 400,000 tested, 3.4% active. AID 1347076, 2019; further: on the % scale 0 is the no-effect control and ±100 the full control effect; nearly all actives have a fitted effect of over 60% in size
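Readout: CellTiter-Glo luminescence, 10 min after addition. Cells: KB-V1 MDR subline, 72 h at 37 degrees C with compound. Analysis: corrected, normalized data fitted to concentration-effect curves.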
HT1080 IDH1KD tx – qHTS for induction of synthetic lethality in tumor cells producing 2HG: qHTS for the HT-1080-IDH1KD cell line; HT-1080 IDH1 knockdown viability, ATP luminescence, 48 h; 360,000 tested, 2% active; AID 686971, 2013; Potency, µM (top dose mostly 46.1 µM), inactives show at the highest dose activity, negative = toxicity, most hits filed as cytotoxic;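 further: 0% = DMSO wells and -100% = cell-free medium wells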
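Using the IDH1-knockdown HT-1080 line run in the same batch and compound series as the NT line, viability after 48 h at 37 °C was determined by CellTiter-Glo luminescence and expressed as % activity.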
Starred values were filed as active, the others as inactive; i = inactive; ? = inconclusive; / = not tested or not shown; ! = repeats disagree. Hits are enriched below; roughly 6.2% of the tested compounds scored in any of these assays. The call rests on the fitted dose curve; in most records, active means well fitted curve in the direction sought with a large enough effect; inconclusive means small, poorly fitted or top-dose-only effect, or another doubt; inactive means no such curve, though single readings can be large; an effect the other way counts as inactive or inconclusive. Potency means the concentration at half of the fitted maximal effect.

SMILES | HT1080NT lethal | S2 tox | KB-3-1 tox | ATXN2 expr inh | KB-V1 cytotox | HT1080 IDH1KD tx
Cc1cc(C)cc(OCC(=O)Nc2cccc(-c3nnc(-c4ccco4)o3)c2)c1 | -2.0% | i | i | 9.5% | 14.6µM* | 10.1%
COc1cccc(-c2ncc3ccccn23)c1 | -13.7% | i | i | 39.0% | i | -4.8%
O=C(Nc1ccc(F)cc1F)c1ccc(S(=O)(=O)N2CCCCC2)cc1 | 0.0% | i | / | -2.8% | / | -21.2%
CCCCNC(=O)[C@@H]1CC=C[C@@H]2CCN(Cc3ccc(OC)c(OC)c3)C(=O)[C@@H]21 | / | / | i | / | ? | /
CCOC(CCn1c(SCc2ccc([N+](=O)[O-])cc2)nc2ccccc2c1=O)OCC | -14.6% | i | i | -6.3% | 3.66µM* | -0.2%
COc1ccc(C(=O)/C=C/C(=O)N(CC(=O)NCCC(C)C)Cc2cccs2)c(O)c1 | -1.8% | / | i | / | 10.3µM* | -15.7%
Cc1noc(C)c1COc1ccc(C(=O)N2CC(C)CC(C)C2)cc1 (centres undefined) | -5.6% | i | i | -26.6% | i | -1.3%
CC(C)C(NS(C)(=O)=O)c1nnc2n1CCN(Cc1ccc(Cl)cc1)CC2 (centres undefined) | / | i | / | / | / | /
N#CC1=C(N)Oc2cc(O)ccc2C1c1cccnc1 (centres undefined) | -20.6% | i | ? | 11.1% | ? | 2.0%
COc1cc(OC)cc(C(=O)O/N=C(\N)c2ccccn2)c1 | 14.0% | i | i | / | i | 13.4%
O=[N+]([O-])c1ccc(Cl)c(S(=O)(=O)/N=C(/Sc2ccc(Br)cc2)c2ccccc2)c1 | / | / | ? | / | i | /
COc1ccc(CN2CC(=O)N(c3ccc(C)cc3)C2=S)cc1OC | -5.9% | i | i | -21.3% | i | -8.1%
CCc1ccc(C(=O)c2cn(Cc3ccc(F)cc3)c3cc(OC)c(OC)cc3c2=O)cc1 | / | 14.1µM* | ? | ? | ? | /
CN(C)c1ccc(-c2[nH][nH]c(=O)c2NC(=O)c2ccccn2)cc1 | ? | / | i | ? | i | 20.6µM*
Cc1cc(C)c(-c2csc(-c3cc4ccccc4oc3=O)n2)cc1C | / | i | i | 8.5% | i | /
CSc1ccccc1NC(=O)COc1ccc(Cl)cc1C | 17.2% | i | ? | 34.7% | 13µM* | 17.9%
CC(/C=N/NC(=O)c1cccc(F)c1)=C\c1ccccc1 | ? | i | 16.4µM* | -0.4% | ? | ?
CCOC(=O)c1ccccc1NC(=O)Cn1c(-c2nonc2N)nc2ccccc21 | ? | ? | 1.03µM* | -19.3% | 1.46µM* | 0.92µM*
CC(=O)/C(=N/Nc1ccccc1)N1CCOCC1 | 5.01µM* | i | i | -20.2% | i | -16.1%
CCOC(=O)C1=C(Cc2ccc(OC)cc2)C(=O)c2ccccc2C1=O | 10µM* | ? | i | ? | i | 7.94µM*
CCOC(=O)C1=C(C)Nc2nc(SC)nn2C1c1ccc(C(=O)OC)cc1 (centres undefined) | 1.6% | i | i | -20.9% | 5.8µM* | 8.9%
Cn1nnnc1SCCNCc1cc(Br)ccc1OCc1ccccc1Cl | / | i | ? | ? | i | /
COc1ccc(NC(=O)c2cc(C(C)=O)n3ccccc23)cc1 | / | / | i | / | i | /
N=c1n(CCN2CCCC2)c2ccccc2n1CC(O)c1ccco1 (centres undefined) | -1.9% | ? | i | -11.5% | i | 6.1%
Cc1[nH]cnc1C[C@H]1CCc2c(C)c3ccccc3n2C1=O | / | i | / | / | / | /
SMILES | HT1080NT lethal | S2 tox | KB-3-1 tox | ATXN2 expr inh | KB-V1 cytotox | HT1080 IDH1KD tx
CC(=O)Nc1ccc(S(=O)(=O)Nc2nc3ccccc3nc2N2CCc3ccccc3C2)cc1 | 2.6% | ? | i | 30.6% | 9.2µM* | 1.4%
O=C(/C=C/c1ccc2c(c1)OCO2)Nc1cccnc1 | ? | i | 8.2µM* | / | i | ?
CCC1CN(CC(=O)NCc2cccc(Br)c2)c2ccccc2S1 (centres undefined) | / | i | i | 3.0% | ? | /
Cc1cc(C)n(CCc2nc(-c3cc4ccccc4o3)cs2)n1 | 1.9% | i | i | 5.2% | 16.4µM* | 5.9%
COc1ccc(C(=O)NC2CCCCC2)cc1S(=O)(=O)N1CCCC1 | 1.5% | i | ? | 4.8% | i | -0.3%
O=C(c1ccc(Cl)cc1)c1c[nH]c(C(=O)NNc2cccc(Cl)n2)c1 | 23.1µM* | i | i | -26.8% | i | ?
COc1cc2c(cc1OC)C(C)N(C(=O)c1ccc(Cl)c(S(=O)(=O)N3CCCCC3)c1)CC2 (centres undefined) | -23.3% | ? | 11.6µM* | -30.3% | i | -18.5%
CN(CC(=O)Nc1ccc(F)c(F)c1F)C(=O)CC1CCCCC1 | -2.8% | i | i | -2.0% | 14.6µM* | -9.5%
O=C(c1cccc(Br)c1)c1cn(-c2ccccc2)nc1C(=O)c1ccccc1 | 8.1% | i | i | -12.5% | 11.6µM* | 4.3%
CCOc1ccc(N2CC(c3nc4ccccc4n3CCCOc3ccccc3)CC2=O)cc1 (centres undefined) | / | / | i | ? | i | /
O=C(COc1ccccc1Cl)NCC(c1cccs1)N1CCOCC1 (centres undefined) | -14.9% | i | i | -20.6% | i | -17.8%
C[C@@H](O)CNC(=O)c1[nH]cnc1C(=O)Nc1ccc(CNC(=O)OC(C)(C)C)cc1 | -6.9% | i | i | -6.6% | i | -6.7%
COc1ccc(OCC(=O)N2CCN(c3nnc(-c4ccccc4)c4ccccc34)CC2)cc1 | -26.4% | i | 23.1µM* | -13.4% | 2.59µM* | -3.7%
CCOc1ccc(-c2nc(Cn3c(=O)cc(C)c4c(C)nn(-c5ccc(C)cc5)c43)c(C)o2)cc1 | / | i | i | 10.5% | i | /
O=C(C1CCN(S(=O)(=O)c2cccs2)CC1)N1CCN(c2ccccc2F)CC1 | / | i | i | 7.7% | i | /
